Measurements: PubChem BioAssay AID2685 (National Center for Advancing Translational Sciences (NCATS), 2010)
Hit rate of the full screen: of about 320,000 compounds, about 2,100 (0.66%) were called active. Inconclusive results (about 53%) are left out. Calls come from the whole dose curve; as a rule, active = well fitted inhibition curve with a large enough effect in the signal ratio, with a control signal flat (not every such curve was filed as active); inconclusive = small, poorly fitted or top-dose-only effect, or effect the other way, or a change in a side signal; inactive = flat fitted curve, though single readings scatter; the % refers to the signal ratio. The list comes from a sample in which actives are over-represented; it also holds similar structures and randomly drawn compounds.

Test: qHTS Assay for Lipid Storage Modulators in Drosophila S3 Cells;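 for cell number change: cells counted by Cell Tracker Red CMTPX staining in the red channel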; for lipid storage change, negative = inhibition: % is set by controls: 0 for no effect and ±100 for the full control effect
Settings: BODIPY lipid droplet fluorescence, 18-24 h, cells fed with added oleic acid; cell number change: measured here: cell count max response; series mostly up to 46.1 µM; lipid storage change, negative = inhibition: at the top concentration
Text: NIH Molecular Libraries Probe Production Centers Network [MLPCN] NIH Chemical Genomics Center [NCGC] MLPCN Grant: 1 R03 MH085686-01 Assay Submitter (PI): Beller, Mathias; Max-Planck-Institut fur Biophysikalische Chemie NCGC Assay Overview: Storing lipids as a reservoir for energy or the anabolism of elementary metabolites is a common feature of probably all cells and is conserved from bacteria to humans. The universal cellular lipid storage organelle is the so-called lipid storage droplet (LD). Although ubiquitous, LDs share a simple structure composed of a hydrophobic core that harbors the storage lipids, which is shielded by a droplet-specific phospholipid monolayer to which proteins are attached. The current model of LD biogenesis involves an incorporation of the lipid core into the membrane leaflets of the endoplasmic reticulum (ER) followed by a subsequent budding-like maturation of a LD, which ultimately pinches off. Once released, LD volume can increase by localized lipogenesis or fusion of existing droplet. Storage lipids are re-mobilized enzymatically by lipase activity. Lipase regulation in the adipocyte is heavily studied and involves multiple components including catecholamine signaling, the LD-associated proteins Perilipin and comparative gene identification (CGI-58) and at least two lipases named hormone sensitive lipase (HSL) and adipocyte triglyceride lipase (ATGL). LD regulation outside of the adipocyte is poorly understood and only few components are known. However, there is an urgent need to learn more about ectopic fat depots as mislocalized storage of lipids, for example in the liver or muscle, is an eminent health problem associated with insulin resistance or the metabolic syndrome. We developed a laser-scanning cytometer assay to enable 1,536-well screening and combined the results of the small molecules screen with an RNAi database based on lipid storage.
Triacsin C (Sigma-Aldrich T-4540), an inhibitor of long-chain fatty acyl CoA synthetase that blocks synthesis of triglycerides, was used as a positive control for lipid under-storage. A total of 23 nL of compound solution of different concentrations were transferred to the assay plates using a Kalypsys pin tool equipped with a 1,536-pin array containing 10-nL slotted pins (FP1S10, 0.457-mm diameter, 50.8 mm long; V&P Scientific). One microliter of oleic acid (400 uM) was added, and the plate was lidded with stainless steel rubber gasket lined lids containing pinholes. […] Fluorescence was detected by excitation of the fluorophores with a 488-nm laser on an Acumen Explorer (TTP Lab Tech). The total intensity in channel 2 (500-530 nm) reflected lipid droplet accumulation. Cells were detected using channel 3 (575-640 nm) with 5-um width and 100-um depth filters. The ratio of the number of objects in PMT channel 2 over the number of objects in PMT channel 3 was also calculated. Percent activity was computed relative to an internal control (100% inhibited lipid droplet deposition due to the presence of 20 uM Triacsin C), which was added to 32 wells/plate.
Potency is the fitted concentration of half-maximal effect.

| SMILES | Potency | cell number change | lipid storage change, negative = inhibition | outcome |
| --- | --- | --- | --- | --- |
| CCOC(=O)N(C)c1ccc(C(O)(C(=O)OC)C(F)(F)F)cc1 (stereo not given) |  | 10.8% | 11.7% (inactive) |  |
| CCCCCCn1c(=O)c(C(=O)Nc2ncccc2O)c(O)c2ccccc21 | 7.31 µM (active) | -21.9% |  |  |
| Cc1ccc(C(=O)N/C(=C\Cl)P(=O)(c2ccccc2)c2ccccc2)cc1 |  | 0.754% | -14.3% (inactive) |  |
| O=C(Nc1ccc(Br)cc1)c1nn(C23CC4CC(CC(C4)C2)C3)cc1Br |  | 0.69% | 20.5% (inactive) |  |
| Cc1cc(O)c(CN2CC=C(c3ccccc3)CC2)cc1C(C)C | 18.4 µM (active) |  |  |  |
| Cn1c(O)c(C=NC2CCCCC2)c(=O)[nH]c1=S |  | 4.27% | 4.55% (inactive) |  |
| OC(c1ccccc1)(c1ccccc1)C1CCNCC1 | 25.9 µM (active) |  |  |  |
| CCN(CC)c1nc2c(C)cccn2c(=O)c1C=C1C(=O)NC(=O)NC1=O |  | 3.76% | 2.13% (inactive) |  |
| CCOC(=O)C1=C(N)OC2=C(C(=O)CCC2)[C@]12C(=O)N(CC(N)=O)c1ccccc12 |  | 1.37% |  | inactive |
| CS(=O)(=O)NCc1nnc2n1-c1ccc(Cl)cc1C(c1ccccc1)=NC2 |  | 13.6% | 4.56% (inactive) |  |
| O=C(O)C(O)(c1ccccc1)C1CCCCC1 (stereo not given) |  | -9.04% | 6.74% (inactive) |  |
| Cc1ccc2c(CN3CC=C(c4ccccc4)CC3)cc(=O)oc2c1C |  | 0.524% | 10% (inactive) |  |
| CCCCc1nc2ccccc2c(=O)n1-c1ccccc1O |  | -9.96% | -5.09% (inactive) |  |
| CCCCn1c(O)c(C(C)=NCCc2ccccc2)c(=O)[nH]c1=O |  |  |  | inactive |
| COc1ccc2ccc(O)c(CN3CC=C(c4ccccc4)CC3)c2c1 |  | 13.7% | -22% (inactive) |  |
| CCCCCCN=C(C)c1c(O)n(CCCC)c(=O)[nH]c1=O |  | 0.489% | 13.5% (inactive) |  |
| COc1cccc(N(C(C)=O)C2=NCCCS2)c1 |  | 4.22% | -1.29% (inactive) |  |
| CCCCOC(=O)C1=C(N)OC2=C(C(=O)CCC2)[C@]12C(=O)N(C)c1ccccc12 | 5.17 µM (active) | -3.29% |  |  |
| CCCCCn1c(=O)c(C(=O)Nc2ncccc2C)c(O)c2ccccc21 |  | -11.8% | 20.1% (inactive) |  |
| C=CCn1c(O)c(C(CC)=NCCN2CCN(C(=S)NC)CC2)c(=O)[nH]c1=O |  | -0.0083% |  | inactive |
| CCC(CC)NCc1c[nH]c2ccccc12 |  | -0.482% | -2.64% (inactive) |  |
| OC(c1ccccc1)(c1ccccc1)C1CCCN1 (stereo not given) |  | -1.52% | 2.1% (inactive) |  |
| CCCNS(=O)(=O)c1ccc(OCC(=O)N2CCN(Cc3ccc4c(c3)OCO4)CC2)c(C)c1 |  | -6.04% | -21.8% (inactive) |  |
| CC(=O)N(C1=NCCCS1)c1ccc(F)cc1 | 16.4 µM (active) | -2.11% |  |  |
| COc1ccc(C(=O)C23CN4CN(CN(C4)C2)C3)cc1 |  | 4.85% |  | inactive |
| CN(C(=O)CNC(=O)OCc1ccccc1)c1ccc(Br)cc1C(=O)c1ccccc1Cl |  | 9.34% | 17.8% (inactive) |  |
| CCCCn1c(O)c(C(CC)=Nc2ccc(C(=O)O)cc2)c(=O)[nH]c1=O |  | 5.66% | 5.22% (inactive) |  |
| CC(=O)N(C1=NCCCS1)c1ccc(Cl)cc1 |  | -2.46% | 4.02% (inactive) |  |
| Cc1cc(/C=C2\C(=O)NC(=O)N(c3ccccc3)C2=O)c(C)n1-c1ccc(C(=O)O)c(Cl)c1 |  | -8.5% | 14.6% (inactive) |  |
